Measurements: PubChem BioAssay AID1159580 (chemical genetic matrix, 2015)
“And” between values parts separate entries of the source, which are not always exact repeats. Equal values may be shown once. The campaign covered roughly 5,500 compounds. About 2,000 (36%) were called active. About 18% were inconclusive and are not listed. No stated cut-off is given here; in the data, active means normalized growth mostly below about 0.91 (no sharp cut-off); inconclusive means no clear call, values can overlap the other calls; inactive means mostly above about 0.92. This is one part of the list.

Assay: chemical genetic growth profiling, strain panel (AID 1159580);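 further: tested at 20 µM; growth read once vehicle control cultures reached saturation at 30 °C; 1 = growth at the plate median or of vehicle wells; lower values mean less growth of the strain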
Settings: S. cerevisiae deletion strains, growth OD

Measured: normalized growth

COc1ccc(-c2coc3c(OC)c(OC)cc(O)c3c2=O)cc1
inactive: locus YAL021C, strain ccr4, active compounds read low 1.03 | locus YAL026C, strain drs2, active compounds read low 1 | locus YAL030W, strain snc1, active compounds read low 0.997 | locus YBL061C, strain skt5, active compounds read low 0.999 | locus YBR009C, strain hhf1, active compounds read low 1.01 | locus YBR023C, strain chs3, active compounds read low 0.99 | locus YBR171W, strain sec66, active compounds read low 1.03 | locus YBR229C, strain ROT2, active compounds read low 0.988 | locus YBR231C, strain swc5, active compounds read low 0.994 | locus YBR279W, strain paf1, active compounds read low 0.995 | locus YCL011C, strain gbp2, active compounds read low 0.998 | locus YCL016C, strain dcc1, active compounds read low 1 | locus YCL029C, strain bik1, active compounds read low 0.975 | locus YCL061C, strain MRC1, active compounds read low 1.01 | locus YCL069W, strain vba3, active compounds read low 0.999 | locus YCR088W, strain abp1, active compounds read low 0.997 | locus YDL005C, strain med2, active compounds read low 1 | locus YDL035C, strain GPR1, active compounds read low 0.981 | locus YDL040C, strain nat1, active compounds read low 1 | locus YDL074C, strain BRE1, active compounds read low 0.924 | locus YDL101C, strain DUN1, active compounds read low 0.988 | locus YDL185W, strain tfp1, active compounds read low 1.01 | locus YDL192W, strain arf1, active compounds read low 0.942 | locus YDR001C, strain nth1, active compounds read low 0.997 | locus YDR069C, strain doa4, active compounds read low 1 | locus YDR101C, strain arx1, active compounds read low 0.947 | locus YDR137W, strain rgp1, active compounds read low 0.951 | locus YDR159W, strain sac3, active compounds read low 0.988 | locus YDR162C, strain NBP2, active compounds read low 0.959 | locus YDR195W, strain ref2 1.05 | locus YDR297W, strain sur2, active compounds read low 0.992 | locus YDR318W, strain mcm21, active compounds read low 0.948 | locus YDR334W, strain swr1, active compounds read low 1.01 | locus YDR335W, strain msn5, active compounds read low 1 | locus YDR388W, active compounds read low 0.974 | locus YDR392W, strain spt3, active compounds read low 0.965 | locus YDR502C, strain sam2, active compounds read low 0.95 | locus YEL003W, strain gim4, active compounds read low 0.994 | locus YEL037C, strain rad23, active compounds read low 1.01 | locus YEL061C, strain CIN8 (second series), active compounds read low 1.01 | locus YER015W, strain faa2, active compounds read low 1 | locus YER016W, strain bim1, active compounds read low 1.01 | locus YER110C, active compounds read low 0.959 | locus YER111C, strain swi4, active compounds read low 1.03 | locus YER155C, strain BEM2 (second series), active compounds read low 1.01 | locus YER155C, strain BEM2, active compounds read low 0.996 | locus YER167W, strain BCK2, active compounds read low 0.99 | locus YFR010W, strain ubp6, active compounds read low 1.01 | locus YGL078C, strain dbp3, active compounds read low 0.968 | locus YGL086W, strain mad1, active compounds read low 0.954 | locus YGL167C, strain pmr1, active compounds read low 1.01 | locus YGL173C, strain kem1, active compounds read low 1 | locus YGL227W, strain vid30, active compounds read low 1 | locus YGL240W, strain doc1, active compounds read low 0.991 | locus YGL248W, strain PDE1, active compounds read low 0.96 | locus YGL253W, strain hxk2, active compounds read low 1.01 | locus YGR078C, strain PAC10, active compounds read low 0.956 | locus YGR135W, strain pre9, active compounds read low 0.928 | locus YGR229C, strain SMI1, active compounds read low 0.896 | locus YHR013C, strain ard1, active compounds read low 0.989 | locus YHR027C, strain rpn1, active compounds read low 1.01 | locus YHR030C, strain SLT2, active compounds read low 0.917 | locus YHR079C, strain IRE1 (second series), active compounds read low 0.978 | locus YHR079C, strain IRE1, active compounds read low 0.925 | locus YHR094C, strain hxt1, active compounds read low 0.982 | locus YHR129C, strain ARP1, active compounds read low 0.985 | locus YHR142W, strain chs7, active compounds read low 0.976 | locus YHR200W, strain rpn10, active compounds read low 0.941 | locus YIL066C, strain RNR3, active compounds read low 0.986 | locus YIL073C, strain SPO22, active compounds read low 0.9 | locus YIL125W, strain kgd1, active compounds read low 0.983 | locus YIR030C, strain dcg1, active compounds read low 0.961 | locus YJL092W, strain hpr5, active compounds read low 1.01 | locus YJL095W, strain BCK1 (second series), active compounds read low 0.995 | locus YJL095W, strain BCK1, active compounds read low 0.871 and 0.958 | locus YJL115W, strain asf1, active compounds read low 1.01 | locus YJL129C, strain trk1, active compounds read low 0.999 | locus YJL134W, strain LCB3, active compounds read low 1 | locus YJL154C, strain vps35, active compounds read low 1.01 | locus YJL164C, strain tpk1, active compounds read low 0.997 | locus YJL166W, strain qcr8, active compounds read low 0.996 | locus YJL168C, strain set2, active compounds read low 0.978 | locus YJL187C, strain SWE1 (second series), active compounds read low 0.968 | locus YJL187C, strain SWE1, active compounds read low 0.992 | locus YJR066W, strain TOR1, active compounds read low 0.863 | locus YKL009W, strain mrt4, active compounds read low 0.972 | locus YKL068W, active compounds read low 0.993 | locus YKL085W, strain MDH1 (second series), active compounds read low 0.979 | locus YKL085W, strain MDH1, active compounds read low 0.979 | locus YKL160W, strain elf1, active compounds read low 0.991 | locus YKR026C, strain gcn3, active compounds read low 1.01 | locus YKR091W, strain srl3, active compounds read low 0.999 | locus YLL001W, strain dnm1, active compounds read low 1.01 | locus YLL026W, active compounds read low 1.01 | locus YLL041C, strain sdh2, active compounds read low 1.01 | locus YLR027C, strain aat2, active compounds read low 1 | locus YLR039C, strain RIC1, active compounds read low 0.903 | locus YLR058C, strain SHM2, active compounds read low 0.96 | locus YLR102C, strain apc9, active compounds read low 0.986 | locus YLR113W, strain HOG1, active compounds read low 0.949 | locus YLR221C, strain rsa3, active compounds read low 0.997 | locus YLR258W, strain gsy2, active compounds read low 0.982 | locus YLR262C, strain YPT6 (second series), active compounds read low 0.949 | locus YLR268W, strain sec22, active compounds read low 0.927 | locus YLR320W, strain mms22, active compounds read low 0.993 | locus YLR330W, strain CHS5, active compounds read low 0.976 | locus YLR342W, strain FKS1, active compounds read low 1 | locus YLR357W, strain rsc2, active compounds read low 0.989 | locus YLR370C, strain arc18, active compounds read low 1 | locus YLR371W, strain rom2, active compounds read low 0.945 | locus YLR384C, strain iki3, active compounds read low 1.01 | locus YLR418C, strain cdc73, active compounds read low 0.855 | locus YML016C, strain PPZ1, active compounds read low 0.985 | locus YML032C, strain rad52, active compounds read low 0.951 | locus YML120C, strain ndi1, active compounds read low 0.997 | locus YML124C, strain tub3, active compounds read low 0.981 | locus YMR058W, strain fet3, active compounds read low 1.01 | locus YMR078C, strain ctf18, active compounds read low 0.976 | locus YMR125W, strain sto1, active compounds read low 1.01 | locus YMR129W, active compounds read low 1 | locus YMR205C, strain PFK2, active compounds read low 0.991 | locus YMR223W, strain ubp8, active compounds read low 0.95 | locus YMR231W, strain pep5, active compounds read low 0.995 | locus YMR263W, strain SAP30, active compounds read low 0.97 | locus YMR307W, strain GAS1, active compounds read low 0.787 | locus YNL067W, strain RPL9B, active compounds read low 0.968 | locus YNL071W, strain lat1, active compounds read low 1 | locus YNL128W, strain TEP1, active compounds read low 1.01 | locus YNL183C, strain NPR1, active compounds read low 0.913 | locus YNL209W, strain ssb2, active compounds read low 0.999 | locus YNL233W, strain BNI4, active compounds read low 0.908 | locus YNL248C, strain rpa49, active compounds read low 1.01 | locus YNL250W, strain rad50, active compounds read low 0.997 | locus YNL271C, strain bni1, active compounds read low 0.98 | locus YNL298W, strain CLA4, active compounds read low 0.965 | locus YNL322C, strain KRE1 (second series), active compounds read low 1.01 | locus YNR049C, strain mso1, active compounds read low 1 | locus YNR052C, strain pop2, active compounds read low 0.977 | locus YOL012C, strain htz1 0.766 | locus YOL147C, strain pex11, active compounds read low 0.96 | locus YOR001W, strain rrp6, active compounds read low 1.01 | locus YOR061W, strain CKA2, active compounds read low 1 | locus YOR069W, strain VPS5, active compounds read low 0.995 | locus YOR070C, strain gyp1, active compounds read low 1.02 | locus YOR080W, strain dia2, active compounds read low 1.01 | locus YOR083W, strain WHI5, active compounds read low 0.99 | locus YOR106W, strain vam3, active compounds read low 0.989 | locus YOR136W, strain idh2, active compounds read low 0.976 | locus YOR144C, strain elg1, active compounds read low 0.979 | locus YOR184W, strain ser1, active compounds read low 0.887 | locus YOR231W, strain MKK1, active compounds read low 0.949 | locus YOR265W, strain rbl2, active compounds read low 1.01 | locus YOR270C, strain vph1, active compounds read low 0.945 | locus YOR290C, strain snf2, active compounds read low 0.986 | locus YOR316C, strain cot1, active compounds read low 0.991 | locus YPL051W, strain arl3, active compounds read low 0.997 | locus YPL078C, strain atp4, active compounds read low 0.991 | locus YPL106C, strain sse1, active compounds read low 0.948 | locus YPL240C, strain hsp82, active compounds read low 0.994 | locus YPL241C, strain CIN2, active compounds read low 1.01 | locus YPL256C, strain CLN2, active compounds read low 0.904 | locus YPR119W, strain clb2, active compounds read low 0.982 | locus YPR141C, strain kar3, active compounds read low 0.979 | locus YPR167C, strain met16, active compounds read low 0.955 | strain wtn01, active compounds read low 0.942
active: locus YBR021W, strain FUR4, active compounds read low 0.838 | locus YGR252W, strain gcn5, active compounds read low 0.74 | locus YKR001C, strain vps1, active compounds read low 0.871 | locus YNL307C, strain MCK1, active compounds read low 0.903 | locus YPR163C, strain tif3, active compounds read low 0.866
